Consider 15 compounds from PubChem BioAssay (EPA / NIEHS).

Results filed as inconclusive are left out. Activity calls are given as the source filed them. The calls were made as follows, unless noted: active = hit-call score of the fitted dose curve at least 0.9, where 1 is the maximum; inconclusive = response in the unintended direction; inactive = score below 0.9.

Chain of Estrogen receptor (Homo sapiens) (P03372 whole entry, looked up): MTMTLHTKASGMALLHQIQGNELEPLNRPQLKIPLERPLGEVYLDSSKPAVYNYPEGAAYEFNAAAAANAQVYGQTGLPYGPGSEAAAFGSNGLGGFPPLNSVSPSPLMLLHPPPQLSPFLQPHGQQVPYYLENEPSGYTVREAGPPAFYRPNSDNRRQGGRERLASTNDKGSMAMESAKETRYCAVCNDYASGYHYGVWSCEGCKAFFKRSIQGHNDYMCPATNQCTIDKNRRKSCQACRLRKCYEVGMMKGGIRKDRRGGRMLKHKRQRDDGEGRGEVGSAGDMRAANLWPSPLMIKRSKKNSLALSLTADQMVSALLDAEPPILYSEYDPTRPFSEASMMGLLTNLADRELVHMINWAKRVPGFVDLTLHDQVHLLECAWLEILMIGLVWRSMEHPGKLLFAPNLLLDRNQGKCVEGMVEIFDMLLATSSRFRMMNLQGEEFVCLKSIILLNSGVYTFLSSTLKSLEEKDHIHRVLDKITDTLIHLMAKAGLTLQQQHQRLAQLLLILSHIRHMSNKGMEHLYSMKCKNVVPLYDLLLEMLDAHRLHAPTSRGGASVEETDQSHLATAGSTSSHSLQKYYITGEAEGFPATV

Test system in one assay: not listed separately
Briefly: CCTE_Shafer_MEA_acute_synchrony_index: CCTE's Neural Acute Assay for Synchrony, Shafer Lab (AID 2284027; active = hit-call score of the fitted dose curve at least 0.9, where 1 is the maximum; inactive = score below 0.9;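 also: network synchrony index of spontaneous spiking in primary rat cortical neurons on MEAs; fitted for loss of signal so actives lower synchrony relative to DMSO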). Put shortly: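 Rat cortical cultures, DIV 13/15; spikes detected at 8x rms noise, 300-5000 Hz band-pass. Compound 0.03-40 uM, ≥3 wells; 40-min pre- and post-exposure recordings, 37 C. Readout: % change in synchrony index; loss-of-signal fit vs DMSO.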
As to `CN(C)CCCN1c2ccccc2Sc2ccc(Cl)cc21`, the AC50 (in general, the concentration at which the activity in the assay is half-maximal) is 32.2 µM (active).

For the compound `Cc1c(C)c2c(c(C)c1O)CCC(C)(COc1ccc(CC3SC(=O)NC3=O)cc1)O2` (stereo not given), the AC50 was 35.5 µM (active).

As for `C/C=C/c1ccc(OC)cc1`, the compound was classed as inactive.

Turning to `O=C(O)CN(CC(=O)O)CC(=O)O`, the compound was called inactive.

Turning to `Cc1ccc(C(C)(C)C)c(O)c1`, the compound was called inactive.

In the case of `CC(N)=O`, the compound was called inactive.

In the case of `O=C(N[C@@H](c1ccccc1)[C@@H]1CCCCN1)c1cccc(C(F)(F)F)c1Cl`, the AC50 is 5 µM (active).

For `Cc1ccc(-c2cc(C(F)(F)F)nn2-c2ccc(S(N)(=O)=O)cc2)cc1`, the outcome was inactive.

As for `O=C1OC(c2ccc(O)cc2)(c2ccc(O)cc2)c2ccccc21`, the AC50 is 28.5 µM (active).

Regarding `CCCC(=O)O`, the compound was called inactive.

Consider `CSc1ccc(Oc2ccc(S(N)(=O)=O)cc2CN(C)C)cc1C`, for which the AC50 is 31.3 µM (active).

A further assay deals with Estrogen receptor (Homo sapiens) (UniProt P03372). Briefly: CCTE_Deisenroth_AIME_384WELL_LUC_Active: CCTE's 384-well Estrogen Receptor Transactivation Assay with AIME metabolic competence (ERTA luciferase; metabolism positive), Deisenroth Lab (AID 2284030). Put shortly:
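In this metabolism-positive format, a 2-hour exposure to alginate-immobilized rat S9 precedes a 24 hour luciferase transactivation readout in VM7Luc4E2 cells. Dosing spans 10 concentrations from 0.002 to 200 uM.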
In the case of `CC1=C(C)S(=O)(=O)CCS1(=O)=O`, the call was inactive.

On to `c1ccc2occc2c1`, for which the compound was called inactive.

In the case of `O=C(O)CN(CC(=O)O)CC(=O)O`, the AC50 is 28.5 µM (active).

`Cc1ccc(C(C)(C)C)c(O)c1`: the compound was called inactive.

In the case of `CSc1ccc(Oc2ccc(S(N)(=O)=O)cc2CN(C)C)cc1C`, the result was inactive.

Test system in a further assay: not listed separately
Briefly: CCTE_Deisenroth_AIME_384WELL_CTox_Active: Cytotoxicity Assessment (CTOX) in CCTE's 384-well Estrogen Receptor Transactivation Assay with AIME metabolic competence (metabolism positive), Deisenroth Lab (AID 2284037).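 Also: chemicals first conditioned 2 h by alginate-bound induced rat liver S9 before cells; activity means signal loss indicating cell death.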 Put shortly: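 Cytotoxicity in VM7Luc4E2 breast cells, 24 hour, measured as protease-substrate fluorescence loss, after 2-hour metabolic conditioning with induced rat hepatic S9 in alginate microspheres. Concentrations 0.002 - 200 uM, 10 points, bidirectional fitting.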
For the compound `CC1=C(C)S(=O)(=O)CCS1(=O)=O`, the AC50 was 172 µM (active).

As for `CC(C)NCC(O)c1ccc(O)c(O)c1` (stereo not given), the AC50 is 106 µM (active).

As to `Nc1nc(=S)c2[nH]cnc2[nH]1`, the compound was classed as inactive.

As for `c1ccc2occc2c1`, the result was inactive.

As to `C/C=C/c1ccc(OC)cc1`, the compound was called inactive.

`O=C(O)CN(CC(=O)O)CC(=O)O`: the compound was called inactive.

Turning to `Cc1ccc(C(C)(C)C)c(O)c1`, the compound was classed as inactive.

Take `CSc1ccc(Oc2ccc(S(N)(=O)=O)cc2CN(C)C)cc1C`: the outcome was inactive.

For a further assay, the target named is Estrogen receptor (Homo sapiens) (UniProt P03372). Briefly: CCTE_Deisenroth_AIME_384WELL_LUC_Inactive: CCTE's 384-well Estrogen Receptor Transactivation Assay without AIME metabolic competence (ERTA luciferase; metabolism negative), Deisenroth Lab (AID 2284038).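 Also: VM7Luc4E2 breast cells given medium preincubated 2 h with S9-free microspheres; hits raise estrogen receptor luciferase signal so potencies reflect agonists.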 The procedure, abridged:
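Metabolism-negative mode: AIME lids stamped in alginate-water, no hepatic S9. 2 h chemical incubation → medium onto VM7Luc4E2 ERTA, 24 h. Readout luciferase luminescence; gain-of-signal fit vs 17beta-estradiol. Conc. 0.002 - 200 uM.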
Regarding `c1ccc2occc2c1`, the result was inactive.

With `O=C(O)CN(CC(=O)O)CC(=O)O`, the concentration at half-maximal activity (AC50) was 28.8 µM (active).

For the compound `Cc1ccc(C(C)(C)C)c(O)c1`, the result was inactive.

Turning to `CSc1ccc(Oc2ccc(S(N)(=O)=O)cc2CN(C)C)cc1C`, the outcome was inactive.

Test system in the next assay: not listed separately
Briefly: CCTE_Deisenroth_AIME_384WELL_CTox_Inactive: Cytotoxicity Assessment (CTOX) in CCTE's 384-well Estrogen Receptor Transactivation Assay without AIME metabolic competence (metabolism negative), Deisenroth Lab (AID 2284039).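 Also: cell viability via live-cell protease substrate cleaved to fluorescent probe; cells exposed 24 h to medium preincubated 2 h with alginate-water beads without S9; loss of fluorescence signal means loss of viability.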 The procedure, abridged:
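VM7Luc4E2 cells, metabolism-negative arm: test chemicals (0.002–200 uM, 10 points) pre-incubated 2 h with alginate-water microspheres, then medium transferred to cells for 24 h. Viability read as protease-substrate cleavage to fluorescent probe; loss-of-signal, bidirectional fitting.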
For the compound `CC1=C(C)S(=O)(=O)CCS1(=O)=O`, the AC50 was 100 µM (active).

For `CC(C)NCC(O)c1ccc(O)c(O)c1` (stereo not given), the AC50 was 100 µM (active).

As for `Nc1nc(=S)c2[nH]cnc2[nH]1`, the call was inactive.

Consider `c1ccc2occc2c1`, for which the compound was classed as inactive.

Consider `C/C=C/c1ccc(OC)cc1`, for which the compound was classed as inactive.

With `Cc1ccc(C(C)(C)C)c(O)c1`, the outcome was inactive.

For `CSc1ccc(Oc2ccc(S(N)(=O)=O)cc2CN(C)C)cc1C`, the outcome was inactive.
